Screens (PubChem BioAssay)
HT1080 IDH1KD tx: kills HT-1080 cells with IDH1 knockdown; HT-1080 IDH1 knockdown viability, ATP luminescence, 48 h; Potency, µM (doses to about 46.1 µM), for the others: at the highest dose activity, negative = toxicity, usual class: cytotoxic; 2% of 360,000 active;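 note: potency is the fitted concentration of half-maximal effect; 0% = DMSO wells and -100% = cell-free medium wells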
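Cytotoxicity counter-line: IDH1KD HT-1080, 48 h, CellTiter-Glo. Curves classed by r2, magnitude and activity.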
HT1080NT lethal: kills 2HG-producing HT-1080-NT fibrosarcoma cells; Potency, µM (doses to about 46.1 µM), for inactives: at the top dose activity, negative = less viability, hits mostly cytotoxic; HT-1080-NT fibrosarcoma viability, CellTiter-Glo ATP luminescence, 48 h; AID 686970; 1.6% of 360,000 active;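 note: NT is the 2HG producing partner of a matched IDH1 knockdown line; potency is the fitted concentration of half-maximal effect; 0% = DMSO-treated cells and -100% = media-only wells without cells; nearly all actives have a fitted effect of over 55% in size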
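Luminescent CellTiter-Glo readout after 48 hours of compound exposure at 37 degrees C defined viability of HT-1080-NT cells. Activity was normalized to DMSO wells and cell-free media wells; concentration-response curves were fitted and assigned curve classes.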
DT40 TDP1 CPT: growth inhibition of DT40 Tdp1-/-;hTDP1 cells with camptothecin (screen for TDP1 inhibitors); chicken DT40 Tdp1-/-;hTDP1 cells + 20 nM CPT, ATP luminescence, 48 h; Potency, µM (highest dose often 46.2 µM), for inactives: at the highest dose activity change, negative = growth inhibition, usual class: inhibitors; 12% of 420,000 active; AID 686979; note: potency is the fitted concentration of half-maximal effect; nearly all actives have a fitted effect of over 55% in size
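Chicken DT40 Tdp1-/- cells stably complemented with human TDP1 were seeded at 400 cells/well in medium containing 20 nM camptothecin, exposed to pin-transferred compounds, and grown at 37 °C for at least 48 hr. Viability was read as ATP luminescence.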
DT40 TDP1 no CPT: qHTS for Inhibitors of human tyrosyl-DNA phosphodiesterase 1 (TDP1): qHTS in cells in absence of CPT; AID 686978, 2013; 15% of 420,000 active; Potency, µM (titrated, usually from 46.2 µM), for the others: top-dose activity change, negative = growth inhibition, actives largely listed as inhibitors; DT40 Tdp1-/- hTDP1 cells, no CPT, ATP luminescence, 48 h; note: potency is the fitted concentration of half-maximal effect; nearly all actives have a fitted effect of over 55% in size
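Chicken DT40 Tdp1-/- cells stably complemented with human TDP1 were seeded at 400 cells/well with DMSO in place of 20 nM camptothecin. After compound pinning, cells grew at least 48 hr at 37 °C; viability read by CellTiter-Glo luminescence.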
IL1B secr inh: blocks inflammasome-driven IL-1 beta release; THP-1 LPS/ATP IL-1B secretion, AlphaLISA, 16 h; active compounds read low; activity change, % at 57.5 µM; 4.7% of 360,000 active; in the data active = activity change below about -50%; inconclusive = mostly about -30% to -49%
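THP-1 cells pretreated 1 hr with compounds (up to 57.5 uM final), then stimulated with LPS (250 ng/mL final) plus ATP (1.25 mM final); secreted IL-1B measured by AlphaLISA after 16 hr, decreased signal indicating inhibition.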
uPA generation: blocks generation of uPA at the cell surface | 0.31% of 330,000 active | Potency, µM (doses to about 38.3 µM), for the others: at the top dose activity change, negative = inhibition, hits mostly inhibitors | cell surface uPA generation assay, qHTS; active = well fitted inhibition curve with a large enough effect; inconclusive = small, poorly fitted or top-dose-only effect; inactive = no such curve, though single readings can be large or run the other way; tested in mouse RAW 264.7 cells; note: potency is the fitted concentration of half-maximal effect; nearly all actives have a fitted effect of over 55% in size
* = called active by the depositor; ? = inconclusive; / = no result given; [ ] = remark or other dose. In the library only some 19% were active in any assay of this set; here they are far more common. Unless noted, calls come from the whole dose curve; as a rule, active = well fitted curve in the direction sought with a large enough effect; inconclusive = small, poorly fitted or top-dose-only effect, or another doubt; inactive = no such curve, though single readings can be large; an effect the other way counts as inactive or inconclusive. Unless noted, % is set by controls: 0 for no effect and ±100 for the full control effect.

SMILES	HT1080 IDH1KD tx	HT1080NT lethal	DT40 TDP1 CPT	DT40 TDP1 no CPT	IL1B secr inh	uPA generation
O=C(O)/C=C\C(=O)NCc1cccnc1	0.0%	14.6%	-3.2%	?	-9.8	-5.9%
Cc1ccc(OCC(=O)Nc2ccc([N+](=O)[O-])cc2)cc1	6.2%	5.2%	-3.9%	4.9%	8.8	2.3%
CCOc1ccc(/C=C/C(=O)c2cc(Br)ccc(=O)c2O)cc1	23.1µM*	?	4.61µM*	3.66µM*	?	-6.7%
COC(=O)Nc1c(-c2ccccc2)nc2ccc(Cl)cn12	4.1%	-5.0%	-21.1%	-15.8%	-1.6	-4.2%
COc1ccccc1CN1C2CCCC1CC(NC(=O)/C=C/c1ccccc1)C2 (configuration not stated)	-25.0%	-14.7%	?	?	-76.6*	-8.7%
CCn1cc(C(=O)NC2CC(C)(C)Cc3c2cnn3-c2cccc(F)c2)cn1 (configuration not stated)	0.5%	2.2%	16.4µM*	20.6µM*	6.7	-13.9%
CCN1CCn2c3c(c4cc(C)ccc42)CCCC31 (configuration not stated)	-3.3%	1.9%	?	23.1µM*	-6.2	8.7%
COc1ccc(N/C(C)=C/C(=O)c2ccccc2)cc1	4.1%	1.9%	-21.5%	-20.9%	-1.3	0.1%
Cc1ccc(-n2ncc3c(NCCc4ccc(S(N)(=O)=O)cc4)ncnc32)cc1	/	/	-6.8%	-7.1%	/	/
COc1ccccc1CN(Cc1cc2cc3c(cc2[nH]c1=O)OCCO3)Cc1nnnn1Cc1ccco1	1.6%	-12.3%	25.9µM*	?	19.6	/
Cc1ccnc(NC(=O)c2c(-c3ccccc3Cl)noc2C)c1	3.0%	8.7%	?	-27.6%	21.1	3.5%
O=C1CCc2cc(S(=O)(=O)Nc3ccccc3F)cc3c2N1CCC3	3.6%	3.7%	1.4%	-13.7%	-1.7	-1.2%
Cc1cccc(N(CC(=O)NCCc2ccccc2)C(=O)CCC(=O)Nc2ccccn2)c1C	-19.3%	-1.9%	-7.3%	?	-5.3	/
CCOc1ccc(CCNS(=O)(=O)c2cc3c(cc2C)NC(=O)CO3)cc1OCC	0.9%	8.0%	-6.2%	?	-22.9	14.9%
COc1ccccc1N(Cc1cc(=O)[nH]c2ccccc12)C(=O)c1ccc([N+](=O)[O-])cc1	16.2%	16.4%	20.6µM*	11.6µM*	7.4	1.5%
COc1ccc(OC)c(C(O)c2ncc(-c3ccccc3OC)[nH]2)c1 (configuration not stated)	2.6%	4.6%	?	?	8.6	/
O=C(COc1ccccc1)NCC(c1ccco1)N1CCCCC1 (configuration not stated)	8.5%	0.5%	2.5%	?	-4.0	-15.0%
N#C/C(=C\c1ccc(F)c(Cl)c1)S(=O)(=O)c1ccccn1	14.1%	19.0%	-18.8%	-13.8%	-1.8	5.5%
Cc1cc(S(=O)(=O)NCCC2=CCCCC2)ccc1Br	-24.2%	-5.1%	-0.1%	?	-21.1	1.5%
Cc1ccc2oc3c(c(=O)c2c1)C1(C(=O)N(C)c2ccccc21)N(CCCO)C3=O (configuration not stated)	/	/	-11.1%	-0.7%	/	/
COC(=O)C1CCN(C(=O)COC(=O)c2ccc(N3CCCC3=O)cc2)CC1	9.5%	22.3%	3.6%	-0.3%	21.0	8.6%
CC1=CC(=O)C=CC1=Nc1ccc(N(C)C)cc1	?	?	1.03µM*	0.92µM*	-120.6*	/
COc1ccc(OC)c(NC(=O)c2cccc(S(=O)(=O)N(Cc3ccccc3)c3ccccc3OC)c2)c1	13.0%	7.2%	6.51µM*	?	7.2	7.6%
CCc1nnc2n1N=C(c1ccc(Br)cc1)CS2	5.6%	3.1%	-4.3%	-11.9%	-0.4	-9.4%
CCCCn1c(O)c(N=NC(=O)c2ccncc2)c2cc(Br)ccc21	-11.4%	-3.7%	?	?	16.2	-4.2%
SMILES	HT1080 IDH1KD tx	HT1080NT lethal	DT40 TDP1 CPT	DT40 TDP1 no CPT	IL1B secr inh	uPA generation
Cc1cccc(NC(=O)Nc2ccc(Oc3c(F)c(F)c(F)c(F)c3F)cc2)c1	5.6%	2.7%	-24.6%	-5.4%	24.1	14.2%
COC(=O)c1ccc(CSc2nc3c(c(=O)[nH]2)CCC3)cc1	22.6%	14.9%	?	20.6µM*	27.5	/
C[C@H](CO)N1C[C@H](C)[C@@H](CN(C)C(=O)Nc2ccc(C(F)(F)F)cc2)Oc2c(NC(=O)Nc3ccccc3)cccc2C1=O	-23.1%	?	?	?	-58.2*	-26.6%
O=C(NCc1ccc(F)cc1)C(=O)NCC1OCCCN1S(=O)(=O)c1cccs1 (configuration not stated)	1.0%	-0.5%	-11.5%	-2.7%	-8.6	-10.1%
CN(C)c1ccc(N=Nc2ccc(S(N)(=O)=O)cc2)cc1	-1.7%	-6.3%	8.1%	-15.5%	-23.5	-4.1%
COc1ccc(-c2onc3ccc(C(=O)/C=C/N(C)C)cc23)cc1	0.5%	-18.6%	13µM*	20.6µM*	-3.2	-1.2%
O=C(NCc1cccnc1)c1cc(C2CCCCN2C(=O)OCc2ccccc2)on1 (configuration not stated)	-3.3%	?	?	?	0.0	/
Cc1ccc(C)c(CN2CCCN(Cc3cc(C)ccc3C)S2(=O)=O)c1	1.5%	-8.5%	?	9.2µM*	8.9	0.1%
Nc1nc(-c2nc3ccccc3[nH]2)cs1	-9.2%	-13.4%	23.1µM*	?	2.0	-6.7%
N#C/C(=C\C=C\c1ccccc1)C(=O)NCc1ccco1	?	?	-8.4%	?	-81.2*	-7.4%
Cn1c(=O)c2c(SC3CCCC3)nc(C3CC3)nc2n(C)c1=O	3.4%	8.2%	?	20.6µM*	32.5	0.0%
COC(=O)C1(Cc2ccccc2)NC(c2ccc(F)cc2)C2C(=O)N(C)C(=O)C21 (configuration not stated)	9.8%	3.2%	-15.1%	?	11.6	3.8%
COCOc1cc(O)c(C(=O)/C=C/c2ccccc2)c(OCOC)c1	?	?	14.6µM*	18.4µM*	-103.1*	10µM*
COc1cccc(C2=NS(=O)(=O)N(C)C(C(=O)Nc3cccc(O)c3)=C2)c1	/	/	14.6µM*	16.4µM*	/	/
Cc1cc2c(c(=O)o1)C(C(C)C)C(C#N)=C(N)O2 (configuration not stated)	19.7%	14.0%	-6.9%	-14.0%	7.1	-3.0%
CCCNc1ncnc2nc[nH]c12	1.6%	0.7%	?	-15.3%	3.7	-68.6%
Cc1ccc(C(=O)/C=C/Nc2ccccc2C(N)=O)cc1	-12.8%	-22.1%	-15.2%	-25.2%	-23.0	-5.2%
CCCC(=O)Nc1ccccc1NC(=O)c1ccc(OC)cc1	11.0%	0.8%	19.2%	-0.2%	0.0	0.2%
